Source: PubChem BioAssay (NCATS)
Records with an inconclusive call do not appear. Entries that show only a call come without a potency. Unmarked numbers belong to inactive results. Calls of active or inactive are those of the source. Unless noted, calls follow the shape of the dose curve; as a rule, active = well fitted curve in the direction sought with a large enough effect; inconclusive = small, poorly fitted or top-dose-only effect, or another doubt; inactive = no such curve, though single readings can be large; an effect the other way counts as inactive or inconclusive.

Columns and labels:
[1] = qHTS to identify inhibitors of the type 1 interferon - major histocompatibility complex class I in skeletal muscle: primary screen against the NCATS Mechanism Interrogation Plate v5.0 (MIPE) Libary (AID 1347411); also: nearly all actives have a fitted effect of over 65% in size
In short: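 Immortalized human myoblasts (C25cl48) with HiBit knocked into endogenous HLA-B*08:01 were stimulated with 4 ng/ml IFN-beta and given compounds in 11-point 1:3 titration from 46 uM. After 24 h at 37 C, lytic HiBiT luminescence was read.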

[2] = molecular target: Calcium and integrin-binding protein 1 (Homo sapiens) (UniProt Q99828); test: Primary qHTS for Identification of Calcium Integrin Binding Protein 1 (CIB1) Competitor (AID 1508620);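 also: GST tagged CIB1 binding a fluorescein labelled alphaIIb integrin peptide tracer; top concentration of the series differs between compounds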
In short: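 CIB1-GST (1 uM final) and compound incubated 15 min at room temperature before adding FITC-alphaIIb peptide tracer (100 nM final). Competition for binding read by fluorescence polarization (ex 480, em 540) after another 15 min at room temperature.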

[3] = molecular target: Cytochrome P450 2D6 (Homo sapiens) (UniProt P10635); test: Cytochrome P450 family 2 subfamily D member 6 (CYP2D6) small molecule antagonists: luciferase biochemical (cell-free) qHTS assay (AID 1645840; active = well fitted curve in the direction sought with a large enough effect in the repeat runs; an effect the other way counts as inactive or inconclusive; also: nearly all actives have a fitted effect of over 55% in size; also: potency is read from the fitted curve at half-maximal effect)
In short: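 P450-Glo luminescent screen: recombinant CYP2D6 enzyme–proluciferin substrate mix preincubated with compound 10 min at room temperature, then NADPH regeneration added for 1 h at room temperature. Detection reagent added for 20 min; luciferin light read as relative luminescence units.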

[4] = Primary qHTS for inhibitors of nuclear receptor binding SET domain protein 2 (NSD2) in an isogenic RCH-ACV NSD2 p.E1099K mutant (9B) (AID 1645876); also: nearly all actives have a fitted effect of over 70% in size
[5] = Primary qHTS for inhibitors of nuclear receptor binding SET domain protein 2 (NSD2) in an RCH-ACV wild type WT cells (2C) (AID 1645877); also: nearly all actives have a fitted effect of over 70% in size; also: potency is read from the fitted curve at half-maximal effect
[6] = molecular target: Cytochrome P450 2C9 (Homo sapiens) (UniProt P11712); test: Cytochrome P450 family 2 subfamily C member 9 (CYP2C9) small molecule antagonists: luciferase biochemical (cell-free) qHTS assay (AID 1645842; active = well fitted curve in the direction sought with a large enough effect in the repeat runs; an effect the other way counts as inactive or inconclusive; also: nearly all actives have a fitted effect of over 55% in size; also: potency is read from the fitted curve at half-maximal effect)
In short: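 Luminescence, after 20 min with luciferin detection reagent, reflected CYP2C9 turnover during a 1 h NADPH-driven reaction at 37C. Enzyme-substrate mix contained 0.4% bovine serum albumin and was preincubated with compound 10 min at room temperature.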

[7] = Redox Reaction Profiling qHTS: Assay Interference Panel against the NCATS CANVASS Library (AID 1347401)
In short: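 Cell-free redox surrogate: 5 uM resazurin + 200 uM DTT, 50 mM HEPES pH 7.3/50 mM NaCl; cpds pinned, 11-pt qHTS; Ex525/Em598 read t0 and t=15 min, dark.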

Chain of Cytochrome P450 2C9 (Homo sapiens) (P11712 whole entry, looked up): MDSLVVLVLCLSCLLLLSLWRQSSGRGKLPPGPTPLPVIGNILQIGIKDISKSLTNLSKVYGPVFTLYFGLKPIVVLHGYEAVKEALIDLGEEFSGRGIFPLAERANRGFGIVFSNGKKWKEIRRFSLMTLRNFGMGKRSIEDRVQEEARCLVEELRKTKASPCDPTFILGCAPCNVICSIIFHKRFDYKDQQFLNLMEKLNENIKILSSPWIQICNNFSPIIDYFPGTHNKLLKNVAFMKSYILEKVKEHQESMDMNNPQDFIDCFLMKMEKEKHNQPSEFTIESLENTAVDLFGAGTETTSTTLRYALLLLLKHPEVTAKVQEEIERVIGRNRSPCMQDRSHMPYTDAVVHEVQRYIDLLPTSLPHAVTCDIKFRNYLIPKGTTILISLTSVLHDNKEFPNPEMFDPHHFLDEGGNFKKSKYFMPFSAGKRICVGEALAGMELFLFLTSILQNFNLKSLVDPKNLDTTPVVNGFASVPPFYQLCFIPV
Chain of Calcium and integrin-binding protein 1 (Homo sapiens) (Q99828 whole entry, looked up): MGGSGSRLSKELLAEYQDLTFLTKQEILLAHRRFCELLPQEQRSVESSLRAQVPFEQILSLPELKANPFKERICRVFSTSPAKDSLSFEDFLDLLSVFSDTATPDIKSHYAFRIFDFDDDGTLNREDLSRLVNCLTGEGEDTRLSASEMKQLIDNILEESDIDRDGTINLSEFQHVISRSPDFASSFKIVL
Chain of Cytochrome P450 2D6 (Homo sapiens) (P10635 whole entry, looked up): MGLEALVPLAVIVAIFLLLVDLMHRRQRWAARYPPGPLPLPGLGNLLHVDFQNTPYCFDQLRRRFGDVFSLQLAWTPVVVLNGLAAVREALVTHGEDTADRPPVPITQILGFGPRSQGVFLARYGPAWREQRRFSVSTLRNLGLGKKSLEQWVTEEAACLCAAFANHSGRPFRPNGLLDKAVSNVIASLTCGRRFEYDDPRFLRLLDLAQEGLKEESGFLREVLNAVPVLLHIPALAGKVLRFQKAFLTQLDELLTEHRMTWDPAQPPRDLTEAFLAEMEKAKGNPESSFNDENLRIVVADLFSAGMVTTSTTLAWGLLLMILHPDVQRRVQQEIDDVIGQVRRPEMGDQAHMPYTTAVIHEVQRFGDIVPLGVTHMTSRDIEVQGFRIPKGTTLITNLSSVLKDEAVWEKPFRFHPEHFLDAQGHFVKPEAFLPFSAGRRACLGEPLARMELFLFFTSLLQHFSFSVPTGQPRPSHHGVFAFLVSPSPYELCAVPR

SMILES: N#Cc1ccc(C2CCCc3cncn32)cc1 (configuration not stated)
- outcome [1]: inactive
- Potency [2]: inactive
- Potency [3]: 17.5 µM (active)
- Potency [4]: inactive
- Potency [5]: inactive

SMILES: O=C(O)CC1CCC(c2ccc(-c3ccc(Nc4ccc(C(F)(F)F)nc4)cn3)cc2)CC1 (configuration not stated)
- outcome [1]: inactive
- Potency [2]: inactive
- Potency [6]: inactive
- Potency [4]: inactive
- Potency [5]: inactive

SMILES: O=C(COCC(=O)N1CCN(C(c2ccccc2)c2ccccc2)CC1)Nc1ccc(Cl)cc1C(=O)O
- outcome [1]: inactive
- Potency [2]: inactive
- Potency [3]: inactive
- Potency [4]: inactive
- Potency [5]: inactive

SMILES: C/C=C/C=C/C=C/C(=O)O[C@@H]1C=C(CO)[C@](O)(CO)[C@@]2(C)CCCC(C)(C)[C@H]12
- Potency [2]: inactive

SMILES: CC(=O)O[C@H]1C[C@@]2(C)[C@@H](CC[C@H]3[C@@]4(C)C=CC(=O)[C@@H](C)[C@@H]4[C@H](OC(C)=O)C(=O)[C@@]32C)/C1=C(\CCC=C(C)C)C(=O)O
- outcome [7]: inactive
- Potency [2]: inactive
- Potency [4]: inactive
- Potency [5]: inactive

SMILES: N#CN1CCC[C@@H](n2nc(-c3ccc(Oc4ccc(F)cc4F)cc3)c(C(N)=O)c2N)C1
- outcome [1]: inactive
- Potency [2]: inactive
- Potency [5]: 16.6 µM (active)

SMILES: C=C1C[C@@]2(O)O[C@@]3(C[C@H]2C(C)C)[C@@H](C)CC[C@@H]13
- outcome [1]: inactive
- Potency [2]: inactive
- Potency [4]: inactive
- Potency [5]: inactive

SMILES: COc1cccc2c1c(O)c(C(=O)N(C)c1ccc(C(F)(F)F)cc1)c(=O)n2C
- outcome [1]: inactive
- Potency [2]: inactive
- Potency [3]: inactive
- Potency [4]: inactive
- Potency [5]: inactive

SMILES: Cn1cc(-c2c[nH]c3ncnc(N4CCOCC4)c23)cn1
- outcome [1]: inactive
- Potency [2]: inactive
- Potency [4]: inactive
- Potency [5]: 23.1 µM (active)

SMILES: COc1c2c(c(C)c3c1C(=O)OC3)OC1(C)CC(O)C34OC(OC)(CC(O)C3(C)C1C2)OC4(C)C (configuration not stated)
- Potency [2]: inactive

SMILES: CCC(=O)N1CCc2cc(OC)c(O)cc2C1
- Potency [2]: inactive
- Potency [3]: 16.9 µM (active)

SMILES: CC(NC(=O)[C@H](Cc1ccccc1)NC(=O)OCc1ccccc1)C(=O)CF (some centres not stated)
- Potency [2]: inactive

SMILES: CCOC(=O)c1ccc(NC2CCCCC2)c(N)c1
- Potency [2]: inactive
- Potency [3]: 9.52 µM (active)
- Potency [6]: 5.35 µM (active)

SMILES: CC1=C[C@H]2[C@@H](CC1=O)[C@H](C)C[C@H](O)[C@H]2C(C)C
- Potency [2]: inactive

SMILES: COc1cccc(CN(C(=O)CC(C)(C)C)C2CC(C(=O)N3CCNCC3)N(Cc3ccc4c(c3)OCO4)C2)c1 (configuration not stated)
- Potency [2]: inactive
- Potency [3]: 26.8 µM (active)

SMILES: COc1cnc(-c2ccc(Cn3c(CC(C)(C)C(=O)O)c(SC(C)(C)C)c4cc(OC[C@@H]5Cc6ccccc6N5C(C)=O)ccc43)cc2)nc1
- Potency [2]: inactive
- Potency [3]: inactive
- Potency [6]: 12 µM (active)

SMILES: CC(=O)OC/C(=C/C(=O)O)CC[C@@H]1C(CO)=CC[C@@H]2C(C)(C)CCC[C@@]12C
- Potency [2]: inactive

SMILES: CC(C)=CCc1c(O)cc2oc3cc(C)cc(O)c3c2c1C
- Potency [2]: inactive

SMILES: O=C1OC(c2ccc(O)cc2)C(O)=C1Cc1ccccc1 (configuration not stated)
- Potency [2]: inactive

SMILES: COc1cc(Cc2cnc(N)nc2N)c(C(C)C)cc1OC
- Potency [2]: inactive
- Potency [3]: inactive
- Potency [6]: inactive

SMILES: CN1CCc2cc(Cl)c(O)cc2[C@@H](c2cccc3c2OCC3)C1
- Potency [2]: inactive
- Potency [3]: 0.477 µM (active)

SMILES: C/C=C(\C)C1C(C)=CC2CCC(OS(=O)(=O)O)C(C)C2C1/C=C/C=C/C(=O)O (configuration not stated)
- Potency [2]: inactive

SMILES: CCNC(=O)OC1CCN(c2nncc3cc(OC)c(OC)cc23)CC1
- Potency [2]: inactive
- Potency [3]: 16.9 µM (active)
- Potency [6]: 15.1 µM (active)

SMILES: CC1=CCC2C(C)(C)CCCC2(C)C1CC12OC1C(O)C(CO)=CC2O (configuration not stated)
- Potency [2]: inactive

SMILES: O=C(NC/C=C/CN1CCN(c2cccc(Cl)c2Cl)CC1)c1ccc(-c2ccccn2)cc1
- Potency [2]: inactive
- Potency [3]: 1.2 µM (active)

SMILES: Cc1c(-c2ccc3c(c2)OCO3)oc2ccc(C(O)C(C)O)cc12 (configuration not stated)
- Potency [2]: inactive

SMILES: CC(=O)N[C@H]1[C@H](O[C@H]2CC[C@]3(C)C4CC=C5[C@@H]6CC(C)(C)CC[C@]6(C(=O)O)[C@H](O)C[C@@]5(C)[C@]4(C)CC[C@H]3C2(C)C)O[C@H](CO)[C@@H](O)[C@@H]1O (some centres not stated)
- Potency [2]: inactive

SMILES: COc1ccccc1CN[C@H]1CCCN[C@H]1c1ccccc1
- Potency [2]: inactive
- Potency [3]: 1.07 µM (active)
- Potency [6]: inactive
- Potency [4]: inactive

SMILES: COc1ccc(-c2ccn(CC[C@](C)(C(=O)NO)S(C)(=O)=O)c(=O)c2)c(F)c1
- Potency [2]: inactive
- Potency [3]: inactive
- Potency [6]: inactive

SMILES: C=C[C@]1(C)C[C@@H](OC(=O)CSC2C[C@H]3CC[C@@H](C2)N3C)[C@]2(C)[C@H](C)CC[C@]3(CCC(=O)[C@H]32)[C@@H](C)[C@@H]1O (some centres not stated)
- Potency [2]: inactive

SMILES: COc1c2cc(c(O)c1OC)CCCCC(O)CCc1ccc(O)c-2c1 (configuration not stated)
- Potency [2]: inactive

SMILES: CC(C)NC(=O)c1ccc(C#Cc2ccncc2)cn1
- Potency [2]: inactive
- Potency [3]: inactive
- Potency [6]: 0.601 µM (active)

SMILES: COC(=O)[C@H](c1ccccc1Cl)N1CCC2SC(=O)C=C2C1 (some centres not stated)
- Potency [2]: inactive

SMILES: COCCN1CCC(C(=O)NO)(S(=O)(=O)c2ccc(Oc3ccc(OC(F)(F)F)cc3)cc2)CC1
- Potency [2]: inactive

SMILES: CC[C@@H](C)[C@H](N)C(=O)N1Cc2ccccc2C1
- Potency [2]: inactive
- Potency [3]: 13.5 µM (active)
- Potency [6]: inactive
- Potency [4]: inactive

SMILES: COc1cccc(OC)c1-c1cc(C(=O)N[C@@H](CC(C)C)C(=O)O)nn1-c1ccnc2cc(Cl)ccc12
- Potency [2]: inactive
- Potency [3]: 23.9 µM (active)
- Potency [6]: 16.9 µM (active)
